Source: article PMC11062922 (Nature Chemical Biology, 2023)
Where two headings read alike, the source gives them in different places.

Experiments:
Set-up in all cases: species or system human, MV4-11 + K-562 + COLO205 + SK-N-BE2 + OVCAR-8
ADCK3 = conditions: read-out: apparent Kd, compound concentrations: 100 nM and 1000 nM (sheet 'Samples'), n = 1
CLK1 = conditions: read-out: apparent Kd; compound concentrations: 100 nM and 1000 nM (sheet 'Samples'), CATDS: 7.7083223058971695E-2; n = 1
CLK4 = conditions: read-out: apparent Kd; compound concentrations: 100 nM and 1000 nM (sheet 'Samples'), CATDS: 5.4708251309819003E-2; n = 1
FER = conditions: read-out: apparent Kd; compound concentrations: 100 nM and 1000 nM (sheet 'Samples'), CATDS: 0.15534788887379899; n = 1
FES = conditions: read-out: apparent Kd; compound concentrations: 100 nM and 1000 nM (sheet 'Samples'), CATDS: 6.2151263603986602E-2; n = 1
IGF1R = conditions: read-out: apparent Kd; compound concentrations: 100 nM and 1000 nM (sheet 'Samples'), CATDS: 0.14317930106922699; n = 1
INSR = conditions: read-out: apparent Kd; compound concentrations: 100 nM and 1000 nM (sheet 'Samples'), CATDS: 0.19841534550213699; n = 1
PLK1 = conditions: read-out: apparent Kd; compound concentrations: 100 nM and 1000 nM (sheet 'Samples'), CATDS: 5.09869917251893E-2; n = 1
PRKCZ = conditions: read-out: apparent Kd; compound concentrations: 100 nM and 1000 nM (sheet 'Samples'), CATDS: 4.7711419359540999E-2; n = 1
PTK2B = conditions: read-out: apparent Kd; compound concentrations: 100 nM and 1000 nM (sheet 'Samples'), CATDS: 0.144435732024948; n = 1
PTK2 = conditions: read-out: apparent Kd; compound concentrations: 100 nM and 1000 nM (sheet 'Samples'), CATDS: 9.0293978496921806E-2; n = 1
RIPK3 = conditions: read-out: apparent Kd; compound concentrations: 100 nM and 1000 nM (sheet 'Samples'), CATDS: 4.6981822696137099E-2; n = 1
TNK1 = conditions: read-out: apparent Kd; compound concentrations: 100 nM and 1000 nM (sheet 'Samples'), CATDS: 8.1384476326193098E-2; n = 1
TTK = conditions: read-out: apparent Kd; compound concentrations: 100 nM and 1000 nM (sheet 'Samples'), CATDS: 4.6872796614934702E-2; n = 1
ADCK1 = conditions: read-out: apparent Kd; compound concentrations: 100 nM and 1000 nM (sheet 'Samples'), CATDS: 6.3645310719154996E-2; n = 1
FLT3 = conditions: read-out: apparent Kd; compound concentrations: 100 nM and 1000 nM (sheet 'Samples'), CATDS: 0.35383441234921298; n = 1
JAK2 = conditions: read-out: apparent Kd; compound concentrations: 100 nM and 1000 nM (sheet 'Samples'), CATDS: 0.243308820463081; n = 1
LIMK1 = conditions: read-out: apparent Kd; compound concentrations: 100 nM and 1000 nM (sheet 'Samples'), CATDS: 6.0612482504371901E-2; n = 1
LYN = conditions: read-out: apparent Kd; compound concentrations: 100 nM and 1000 nM (sheet 'Samples'), CATDS: 6.5965838221970899E-2; n = 1
MAPK14 = conditions: read-out: apparent Kd; compound concentrations: 100 nM and 1000 nM (sheet 'Samples'), CATDS: 7.0797769182365994E-2; n = 1
MTOR = conditions: read-out: apparent Kd; compound concentrations: 100 nM and 1000 nM (sheet 'Samples'), CATDS: 8.3808219559409397E-2; n = 1
PIK3CD = conditions: read-out: apparent Kd; compound concentrations: 100 nM and 1000 nM (sheet 'Samples'), CATDS: 0.184193400818676; n = 1
PRKACG = conditions: read-out: apparent Kd; compound concentrations: 100 nM and 1000 nM (sheet 'Samples'), CATDS: 7.8396451474863002E-2; n = 1
PRKDC = conditions: read-out: apparent Kd; compound concentrations: 100 nM and 1000 nM (sheet 'Samples'), CATDS: 6.9640678326095301E-2; n = 1
RET = conditions: read-out: apparent Kd; compound concentrations: 100 nM and 1000 nM (sheet 'Samples'), CATDS: 7.1676948179133407E-2; n = 1
T10 = test system: T1, T10; conditions: read-out: apparent Kd; compound concentrations: 100 nM and 1000 nM (sheet 'Samples'), CATDS: 5.8337212061708103E-2; n = 1
T1 construct: gene NAT10

GSK3A = conditions: read-out: apparent Kd; compound concentrations: 100 nM and 1000 nM (sheet 'Samples'), CATDS: 0.39261135326021201; n = 1
GSK3B = conditions: read-out: apparent Kd; compound concentrations: 100 nM and 1000 nM (sheet 'Samples'), CATDS: 0.34419414793352499; n = 1
AKT1 = conditions: read-out: apparent Kd; compound concentrations: 100 nM and 1000 nM (sheet 'Samples'), CATDS: 0.39563035574495098; n = 1

CNC(=O)c1cncc(/C=C/c2ccccc2Cl)c1 [GW445017X]
potency estimated from few doses (ADCK3; CATDS: 1): 747 nM

COc1cc(C)c(NC(=O)CN(C)C)cc1Nc1nc(Nc2cccc(F)c2C(N)=O)c2cc[nH]c2n1 [GSK2213727A]
potency estimated from few doses (ADCK3; CATDS: 5.9808730869804497E-2): 688 nM
potency estimated from few doses (CLK1): 335 nM
potency estimated from few doses (CLK4): 936 nM
potency estimated from few doses (FER): 82.7 nM
potency estimated from few doses (FES): 609 nM
potency estimated from few doses (IGF1R): 94.7 nM
potency estimated from few doses (INSR): 56.7 nM
potency estimated from few doses (PLK1): 1230 nM
potency estimated from few doses (PRKCZ): 1660 nM
potency estimated from few doses (PTK2B): 93.3 nM
potency estimated from few doses (PTK2): 231 nM
potency estimated from few doses (RIPK3): 1790 nM
potency estimated from few doses (TNK1): 293 nM
potency estimated from few doses (TTK): 1810 nM

O=C(Nc1cccc(-c2nn3ccccc3c2-c2ccnc(Nc3cccc(F)c3)n2)c1)c1c(F)ccc(F)c1Cl [GSK357952A]
potency estimated from few doses (ADCK3; CATDS: 1): 131 nM

CN(c1ccc(NC(=O)Nc2cc(C(F)(F)F)ccc2F)cc1)c1ccnc(Nc2ccc(S(N)(=O)=O)cc2)n1 [GW809893X]
potency estimated from few doses (ADCK1): 1370 nM
potency estimated from few doses (FLT3): 36.1 nM
potency estimated from few doses (JAK2): 65 nM
potency estimated from few doses (LIMK1): 1630 nM
potency estimated from few doses (LYN): 1210 nM
potency estimated from few doses (MAPK14): 973 nM
potency estimated from few doses (MTOR): 610 nM
potency estimated from few doses (PIK3CD): 107 nM
potency estimated from few doses (PRKACG): 728 nM
potency estimated from few doses (PRKDC): 1020 nM
potency estimated from few doses (RET): 938 nM
potency estimated from few doses (T10): 1880 nM

Cc1ccc(C)c(C2=C(c3cn(C)c4ccccc34)C(=O)NC2=O)c1 [RO0317699-000]
potency estimated from few doses (ADCK3; CATDS: 0.28187952548436401): 629 nM
potency estimated from few doses (GSK3A): 316 nM
potency estimated from few doses (GSK3B): 404 nM

FC(F)(F)c1ccc(-c2nn3ncccc3c2-c2ccnc(Nc3ccc(Cl)c(C(F)(F)F)c3)n2)cc1 [GW829350X]
potency estimated from few doses (ADCK3; CATDS: 0.67916876553854699): 727 nM
potency estimated from few doses (AKT1): 2350 nM
